The source of these data is PubChem BioAssay (NCI).

Some test systems named below: SR leukemia; RPMI-8226 leukemia; OVCAR-8 ovarian; OVCAR-5 ovarian; OVCAR-4 ovarian; SK-OV-3 ovarian; IGROV1 ovarian; OVCAR-3 ovarian; HS 578T breast; NCI/ADR-RES ovarian.
Holding throughout (test): NCI-60 one-dose screen, 48 h (100 = growth as untreated, 0 = no growth, -100 = all killed)
Common to all, as to settings: 10 µM unless noted

This is part of a sample that, as a whole, favours compounds with a hit. Of some 83,000 tested, about 20% had one in any assay.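 Note: values are percent growth. 100 is the growth of untreated cells, values between 100 and 0 indicate rising inhibition; between -100 and 0 indicates cell death.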 A number with no mark means an inactive call. Calls of active or inactive are those of the source. Rule for the calls: active = growth percent below 10; inactive = the rest.

As for `Cc1c(C(=O)NCc2ccccc2)[n+](=O)c2cc(F)ccc2n1[O-]`, the growth with SR leukemia is 70.6%; in the assay on RPMI-8226 leukemia it was 64.1%; with OVCAR-8 ovarian, 116%; in the assay on OVCAR-5 ovarian, 103%; in the assay with OVCAR-4 ovarian, 98%; in the assay with SK-OV-3 ovarian it was 109%. For the same compound, the growth is -26.7% (active) with IGROV1 ovarian, 93.2% in the assay on OVCAR-3 ovarian, 148% in the assay with HS 578T breast and 105% in the assay with NCI/ADR-RES ovarian.

On to `ClC1=C(Cl)C(Cl)=C(Cl)C1=Cc1ccc(Cl)cc1Cl`, for which the growth in the assay on SR leukemia is 2.92% (active); in the assay with RPMI-8226 leukemia it was -10.7% (active); in the assay on OVCAR-8 ovarian, 2.92% (active); in the assay on OVCAR-5 ovarian it was 8.75% (active); in the assay on OVCAR-4 ovarian, 5.94% (active); with SK-OV-3 ovarian, 38.5%. In addition, the growth was 7.32% (active) in the assay with IGROV1 ovarian, -83.7% (active) in the assay on OVCAR-3 ovarian, 11.6% in the assay with HS 578T breast and -34.8% (active) with NCI/ADR-RES ovarian.

Consider `O=C(OCCCCOC(=O)n1cnc2ccccc21)n1cnc2ccccc21`, for which the growth in the assay with SR leukemia was 84.6%; in the assay on RPMI-8226 leukemia, 102%; with OVCAR-8 ovarian, 99.7%; in the assay on OVCAR-5 ovarian, 103%; with OVCAR-4 ovarian it was 105%; with SK-OV-3 ovarian, 98.9%. Moreover, the growth is 102% with IGROV1 ovarian, 108% with OVCAR-3 ovarian, 90.2% in the assay with HS 578T breast and 105% in the assay with NCI/ADR-RES ovarian.

For `COc1ccc(-c2nc3sccn3c2-c2ccnc(NCCNS(=O)(=O)c3ccc(C(F)(F)F)cc3)n2)cc1`, the growth in the assay on SR leukemia is 11.6%; in the assay on RPMI-8226 leukemia, 8.83% (active); in the assay on OVCAR-8 ovarian it was 7.86% (active); in the assay with OVCAR-5 ovarian it was 59%; in the assay on OVCAR-4 ovarian, 15.9%; in the assay with SK-OV-3 ovarian, 29.6%. For the same compound, the growth in the assay on IGROV1 ovarian was 16.2%; in the assay on OVCAR-3 ovarian, 2.1% (active); in the assay with HS 578T breast it was 41%; with NCI/ADR-RES ovarian, 9.11% (active).

As to `NS(=O)(=O)c1ccc(NCC(=O)Nc2ccc(-c3nc4ccccc4s3)cc2)cc1`, the growth is 16% in the assay with SR leukemia; 36.7% in the assay with RPMI-8226 leukemia; 82.7% with OVCAR-8 ovarian; 106% with OVCAR-5 ovarian; 67.2% with OVCAR-4 ovarian; 106% with SK-OV-3 ovarian. Further, the growth in the assay with IGROV1 ovarian was 59%; in the assay with OVCAR-3 ovarian, 34.3%; in the assay on HS 578T breast, 98.3%; with NCI/ADR-RES ovarian it was 94%.

As to `O=C(CNC1CCCCC1)Nc1ccc(-c2nc3ccccc3s2)cc1`, the growth with SR leukemia was 9.67% (active); with RPMI-8226 leukemia, 77.6%; with OVCAR-8 ovarian it was 99.3%; in the assay on OVCAR-5 ovarian, 94.7%; in the assay on OVCAR-4 ovarian, 84.4%; in the assay on SK-OV-3 ovarian it was 90.8%. The growth in the assay on IGROV1 ovarian was 100%; with OVCAR-3 ovarian, 94%; with HS 578T breast, 84.3%; in the assay with NCI/ADR-RES ovarian, 89%.

As to `COc1cc(NC(=O)c2cc3ccccc3nc2Nc2ccc(F)cc2)cc(OC)c1OC`, the growth with SR leukemia was 35.7%; with RPMI-8226 leukemia, 29.8%; in the assay with OVCAR-8 ovarian, 43.3%; in the assay with OVCAR-5 ovarian it was 68.8%; in the assay with OVCAR-4 ovarian it was 47.7%; with SK-OV-3 ovarian it was 72.8%. Besides, the growth was 54.5% with IGROV1 ovarian, 36.2% in the assay with OVCAR-3 ovarian, 75.5% with HS 578T breast and 39.7% with NCI/ADR-RES ovarian.

As to `COc1ccc(-c2nc3sccn3c2-c2ccnc(NCCCNS(=O)(=O)c3ccc4ccccc4c3)n2)cc1`, the growth in the assay on SR leukemia is 57%; in the assay on RPMI-8226 leukemia, 54.9%; in the assay with OVCAR-8 ovarian it was 57.3%; with OVCAR-5 ovarian, 132%; in the assay with OVCAR-4 ovarian it was 68.1%; in the assay with SK-OV-3 ovarian it was 95.1%. Besides, the growth in the assay with IGROV1 ovarian was 75.3%; in the assay on OVCAR-3 ovarian, 82.7%; in the assay with HS 578T breast, 92.1%; in the assay with NCI/ADR-RES ovarian, 53.5%.

Turning to `CC(C)C[C@H](NC(=O)[C@@H](Cc1ccccc1)n1ccc(Nc2ccccc2)cc1=O)B(O)O`, the growth was 21% in the assay on SR leukemia; -16% (active) in the assay with RPMI-8226 leukemia; 8.16% (active) in the assay with OVCAR-8 ovarian; 16% in the assay with OVCAR-5 ovarian; 33.9% in the assay on OVCAR-4 ovarian; 46.1% with SK-OV-3 ovarian. For the same compound, the growth in the assay with IGROV1 ovarian was -35.1% (active); with OVCAR-3 ovarian it was -61% (active); in the assay with HS 578T breast it was 22.8%; in the assay with NCI/ADR-RES ovarian, 75%.

Consider `COc1ccc(Cn2c(SC)nc(=O)n(Cc3ccc(Cl)cc3)c2=O)cc1`, for which the growth in the assay with SR leukemia is 84.4%; in the assay on RPMI-8226 leukemia, 92.8%; with OVCAR-8 ovarian, 96%; in the assay on OVCAR-5 ovarian, 92.1%; in the assay with OVCAR-4 ovarian it was 98%; in the assay on SK-OV-3 ovarian it was 106%. In addition, the growth is 102% with IGROV1 ovarian, 102% in the assay on OVCAR-3 ovarian, 94% with HS 578T breast and 95.4% in the assay on NCI/ADR-RES ovarian.

As to `CC/C=C\C[C@H](O)C/C=C1/C(=O)C(Cl)=C[C@@H]1C/C=C\CCCC(=O)O`, the growth in the assay on SR leukemia was 10.9%; in the assay on RPMI-8226 leukemia it was 14.7%; with OVCAR-8 ovarian, 10.9%; in the assay on OVCAR-5 ovarian, 97.1%; in the assay with OVCAR-4 ovarian it was 63.2%; in the assay with SK-OV-3 ovarian, 99.7%. Besides, the growth was 82.7% with IGROV1 ovarian, 28.9% with OVCAR-3 ovarian, 75.9% in the assay on HS 578T breast and 57.1% in the assay on NCI/ADR-RES ovarian.

For the compound `Cc1cc(Nc2nc(-c3ccc(F)cc3)nc3ccccc23)n[nH]1`, the growth is 20.4% with SR leukemia; 94.8% with RPMI-8226 leukemia; 95% in the assay with OVCAR-8 ovarian; 70.3% with OVCAR-5 ovarian; 41% in the assay with OVCAR-4 ovarian; 21% in the assay on SK-OV-3 ovarian. For the same compound, the growth in the assay with IGROV1 ovarian is 11.3%; in the assay on OVCAR-3 ovarian, 61.5%; in the assay with HS 578T breast, 25.1%; in the assay with NCI/ADR-RES ovarian it was 71%.

With `C=CC(=O)N[C@H](/C=C/C(=O)OCC)Cc1ccc(-c2cc(Cl)cc(Cl)c2)cc1`, the growth in the assay on SR leukemia is 68.7%; with RPMI-8226 leukemia, 73.8%; in the assay on OVCAR-8 ovarian it was 76.6%; in the assay on OVCAR-5 ovarian, 95.5%; in the assay on OVCAR-4 ovarian, 83.6%; in the assay with SK-OV-3 ovarian it was 94.6%. For the same compound, the growth in the assay on IGROV1 ovarian is 93%; in the assay on OVCAR-3 ovarian, 89.5%; in the assay on HS 578T breast it was 94.8%; in the assay on NCI/ADR-RES ovarian, 81.8%.
